The results in this text go back to ChEMBL document CHEMBL3988442, “University of Dundee, Small-Polar-MMV Screening Library” (2021).

Among all 48,000 compounds or so, about 13,000 (27%) showed an effect of 50% or more. Some of the results follow.

For the test, the system named is Wolbachia pipientis. Nature of the test: Anti-Wolbachia Cell-Based Screen. Also noted: scale not given: in the data most compounds retested in dose-response had high values. It is filed as functional. The conditions noted are these: 5 µM.
`CN(CCO)c1nc(-c2ccccn2)nc2c1CCNC2`: the “Percent Effect” value is -7.259%. Turning to `O=C(O)C(F)(F)F.O=C(O)C(F)(F)F.c1cnn(Cc2cnc3n2CCN(CC2CCCCC2)C3)c1`, the “Percent Effect” value is -2.959%. In the case of `CN(Cc1cccs1)C1CCC[C@@H]2CN(C(N)=O)C[C@H]12.O=C(O)C(F)(F)F` (stereo partly specified) it was 5.173%. As to `Cc1cccc(N(CCC#N)S(=O)(=O)CC2CCCCO2)c1` (stereo unspecified), the “Percent Effect” value is given as -8.784%. Regarding `CS(=O)(=O)N1CC[C@H]2O[C@H](C(=O)NCCc3ccncc3)CC[C@H]21.O=C(O)C(F)(F)F`, the “Percent Effect” value is given as -5.225%. The figure for `CCc1cc(NCCc2cccnc2)n2nc(C)c(C)c2n1` is 15.8%.

In the case of `CN1CCC(N[C@@H]2CO[C@H](CNC(=O)c3cccs3)[C@H]2O)CC1`, the “Percent Effect” value is -3.68%. The figure for `Cc1csc(C(C)(C)NCC(=O)N2CCCC(C(F)(F)F)C2)n1` (stereo unspecified) is -11.49%; for `Cc1nc(C)c(C(=O)N2CCc3nc4c(C)csc4c(=O)n3CC2)s1.Cl` it is 93.57%; for `O=C(NS(=O)(=O)c1ccc2c(c1)OCCO2)c1ccc(Br)cc1F` it is -2.402%. The figure for `COc1ccccc1N1CCN(CC[C@H](O)c2ccccc2)CC1=O` is -5.081%; for `COCC(=O)N1CCn2c(Cn3cncn3)cnc2C1C` (stereo unspecified) it is 79.44%; for `CC(C)Cn1cc(C(=O)NC2CCS(=O)(=O)C2)c2ccccc2c1=O` (stereo unspecified) it is 107.3%.

Take `CN(C)CCO[C@@H]1CC[C@H]2[C@H]1OCCN2C(=O)CCc1ccccc1.O=C(O)C(F)(F)F`: the “Percent Effect” value is -7.187%. The figure for `Cc1cc(CNC(=O)NCCOc2ccc(F)c(F)c2)on1` is -11.19%.

Take `CN(C)C(=O)NCc1ncn2c1CN(Cc1cccs1)CCC2.O=C(O)C(F)(F)F.O=C(O)C(F)(F)F`: the “Percent Effect” value is on record as 0.9692%. As to `COc1cccc(CN2CCC3(CCN(C(=O)C4CC=CC4)CC3)C2)c1.O=C(O)C(F)(F)F`, the “Percent Effect” value is 2.015%. In the case of `CC(=O)N1Cc2nccn2CC(CNC(=O)c2ccnnc2)C1` (stereo unspecified) it was -11.54%; in that of `COc1ccc(CCNC2CCCN(c3ccc(C)nn3)C2)cc1` (stereo unspecified), -3.788%.

For `O=c1[nH]c(CN(Cc2ccco2)C2CCCC2)nc2ccccc12`, the “Percent Effect” value was 5.367%. For `CC1Cc2ccccc2N1C(=O)Cn1nc(-c2cccs2)ccc1=O` (stereo unspecified), the “Percent Effect” value is 148.6%. For the compound `CS(=O)(=O)N1CCCC(c2cncc(Nc3ccccn3)n2)C1` (stereo unspecified), the “Percent Effect” value is 103.2%.

For `CCC(C)C(=O)NCc1cccc(OCCN(C)C2CCOCC2)c1` (stereo unspecified), the “Percent Effect” value is given as 6.512%. The figure for `CC1(C)[C@H](Cc2cc(CN3CCOCC3)on2)C[C@@H]1NC(=O)C1CCC1` is 3.49%. As to `CC(C)N(C)CCCNC(=O)c1cnn(C(C)(C)C)c1C(F)(F)F`, the “Percent Effect” value is recorded as 5.452%. In the case of `CSc1nccc(-c2cccc(-c3ccn(CC4COCCO4)n3)c2)n1` (stereo unspecified) it was -11.46%; in that of `Nc1nc(CCCNC(=O)C2CCCN(Cc3ccco3)C2)cs1` (stereo unspecified), 11.5%; in that of `COc1ccc(C(C(=O)O)N(C)CCN2CCOCC2)c(C)c1` (stereo unspecified), 5.185%. The figure for `CCCc1nnc(N2CCN(c3ccccc3OCC)CC2)o1` is 99.15%; for `Cc1occc1C(=O)N1C[C@@H](C(=O)NCc2ccco2)C[C@H]2OCC[C@H]21` it is 100.5%; for `CC(Cn1cccn1)NS(=O)(=O)Cc1ccc(F)cc1` (stereo unspecified) it is 0.5755%. In the case of `COc1ccc(N(C(=O)Cc2ccc(C)nc2)C(C)C)cc1F` it was -2.597%.

As for `O=C(NCC1CCS(=O)(=O)C1)c1sccc1-c1ccc(F)cc1` (stereo unspecified), the “Percent Effect” value is recorded as -6.4%. In the case of `c1ccc(CN2CCC(CCNc3ncnc4c3CCNCC4)C2)cc1` (stereo unspecified) it was 82.99%. Consider `C1CCC(NCCN2CCOCC2)C1`, for which the “Percent Effect” value is listed as -5.882%. With `CN(C)Cc1cnc(C2CCN(C(=O)c3ccccc3F)C2)[nH]1.Cl` (stereo unspecified), the “Percent Effect” value was 151.5%. Consider `CCOc1ccccc1CCNC(=O)NCC(O)c1ccsc1` (stereo unspecified), for which the “Percent Effect” value is listed as -9.165%. `CCc1cc(C(=O)N2CCCn3nc(CCC(=O)O)cc3C2)cs1`: the “Percent Effect” value was -7.139%. In the case of `CN(C)C(=O)C1(Oc2ccc(Cl)cc2)CCNCC1` it was -10.8%. The figure for `CC(C)N1CCC(CNC(=O)CCc2cc(F)ccc2F)C1` (stereo unspecified) is 16.43%. The figure for `Cc1nc(Cn2nc(C3CCNCC3)n(Cc3ccccc3)c2=O)no1` is -19.55%; for `Cc1cnc(N2CCc3c(CN(C)Cc4ccco4)cncc3C2)nc1` it is 78.05%; for `O=C(c1cn(-c2ccc(F)cc2)nn1)N1CCCC(n2cccn2)C1` (stereo unspecified) it is 123%.

For the compound `CC(C)Cc1noc(CN2CCN(C(=O)c3ccccc3F)CC2)n1`, the “Percent Effect” value was determined as 100.3%. In the case of `COc1cccc2c1OCC(C(=O)NCCCn1nc(C)c(Cl)c1C)C2` (stereo unspecified) it was -39.79%; in that of `Cc1cncc(C(=O)N2CCC3(CC2)C(=O)Nc2ccccc23)c1`, -7.764%; in that of `Cc1cc(NC(=O)CSc2nc(=O)ccn2C(C)C)no1`, -5.923%. In the case of `CCCc1cc(C(=O)N2CCC3(CCCN(CCOC)C3=O)C2)cs1` (stereo unspecified) it was 13.33%; in that of `NC(=O)C1CCN(C(=O)c2cccc(CN3CCOCC3)c2)CC1`, -12.72%. The figure for `Cn1cccc1C(=O)N1CCC(c2nnc(Cn3ccnc3)n2C)CC1` is 89.43%; for `O=C(Nc1cc(CSCCO)ccn1)c1cc2ccccc2[nH]1` it is -29.11%. For the compound `CCN(Cc1ccc2c(c1)OCO2)c1ncc(S(N)(=O)=O)s1`, the “Percent Effect” value came out at -18.45%. In the case of `CCOc1ccc(Cl)c(C(=O)N2CCN(c3ccncc3)CC2)n1` it was 119.1%; in that of `CC(=O)NC[C@@]1(COc2cnccn2)C[C@@H](O)[C@@H](O)C1.Cl`, -2.09%; in that of `Cc1noc(CNc2cccc(C(=O)N3CCCC(O)C3)c2)n1` (stereo unspecified), 7.269%.

Consider `O=C(O)C(F)(F)F.O=C(O)C(F)(F)F.O=C(c1ccncc1)N1CC[C@@H]2[C@@H](CC1)OCCN2c1cccnc1`, for which the “Percent Effect” value is on record as -4.707%.

As to `O=C(NCc1ccccc1CN1CCCC1)Nc1nncs1`, the “Percent Effect” value stood at 6.886%. The figure for `Cc1nnc(N2CCO[C@H]3[C@@H](OCc4ccccn4)CC[C@@H]32)s1.O=C(O)C(F)(F)F.O=C(O)C(F)(F)F` is 0.4576%; for `CCN1CCN(c2ccc(NC(C)c3nc(C(C)C)no3)c(C)c2)CC1` (stereo unspecified) it is 117.8%; for `Cc1ccc(CN2CC[C@H]3OCC[C@@H](C(=O)NCC4CC4)[C@@H]3C2)o1` it is -3.1%. The figure for `COCCn1c2c(ccc1=O)CCN(C(=O)Cc1cccs1)CC2` is 99.02%.
